Here are results for 17 compounds from PubChem BioAssay (NCATS).

Records with an inconclusive call do not appear. Calls of active or inactive are those of the source. Unless noted, the call rests on the fitted dose curve; in most records, active means well fitted curve in the direction sought with a large enough effect; inconclusive means small, poorly fitted or top-dose-only effect, or another doubt; inactive means no such curve, though single readings can be large; an effect the other way counts as inactive or inconclusive.

The target in assay [1] is Glutathione peroxidase 1 (Homo sapiens) (UniProt P07203). As to the kind of experiment: Primary qHTS Assay for Inhibitors of Recombinant Selenoprotein Glutathione Peroxidase 1 (GPX1) (AID 1845191). Further: nearly all actives have a fitted effect of over 65% in size. The method, boiled down:
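10 nM GPX1 + cpd, 30 min RT; start w/ 1 mM GSH, 0.5 mM cumene hydroperoxide, 0.5 mM NADPH, 100 nM GR, 0.01% BSA; buffer 50 mM Tris-HCl pH 7.5, 2 mM EDTA, 150 mM NaCl; Fl 340/450, 0 & 15 min.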
Background: qHTS replaces the single test concentration by a dilution series.

A short description of assay [2]: qHTS drug screen for cell cycle checkpoint inhibitors in PARPi-resistant BRCA-mutant ovarian cancer cell lines. (AID 1963452; calls by dose curve). To be noted: PEO1/OlaR viability, CellTiter-Glo luminescence, 96 h; for Z-AUC: stronger effect = lower value. Put shortly:
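PEO1, PEO4 and PEO1/OlaR ovarian cancer cells, 600 per well, exposed 96 h at 37C to a dilution series. Viability read by CellTiter-Glo luminescence, normalized to DMSO and empty wells; activity summarized as Z-AUC.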

The nature of assay [3]: qHTS assay to identify inhibitors of the type 1 interferon - major histocompatibility complex class I in skeletal muscle: Counter screen cell viability and HiBit confirmation (AID 1347412). Further: potency means the concentration at half of the fitted maximal effect. On activity change, negative = inhibition: on the % scale 0 is the no-effect control and ±100 the full control effect. On all read-outs here: nearly all actives have a fitted effect of over 60% in size. To be noted: iHSKM muscle cells + IFN-b, HiBiT or CellTiter-Glo, 24 h; for activity change, negative = inhibition: at 45.9 µM (top of the series). The method, boiled down: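 HLA-B*08:01–HiBiT knock-in immortalized human myoblasts (C25cl48) stimulated with 4.0 ng/ml human IFN-beta and dosed with compound in a 12-point 1:3 titration (top final 46 uM). After 24 hrs at 37 C, HiBiT lytic luminescence or CellTiter Glo ATP read out.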

Assay [4] is described as follows: qHTS Assay for Lipid Storage Modulators (AID 1519; calls by dose curve; on activity change, negative = inhibition: on the % scale 0 is the no-effect control and ±100 the full control effect). The note with it: Drosophila S3 cells, BODIPY lipid droplet/cell ratio, laser cytometry, cells loaded with oleic acid. The method, boiled down:
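Cells seeded at 5,000 per well were treated with compounds over a concentration series and loaded with oleic acid (400 uM, as added). Lipid droplet fluorescence (488 nm excitation, 500-530 nm channel) was read by laser-scanning cytometry and normalized to 20 uM Triacsin C.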

[5] abbreviates: measured here: PEO1 parental Z-AUC.

Chain of Glutathione peroxidase 1 (Homo sapiens) (P07203 whole entry, looked up): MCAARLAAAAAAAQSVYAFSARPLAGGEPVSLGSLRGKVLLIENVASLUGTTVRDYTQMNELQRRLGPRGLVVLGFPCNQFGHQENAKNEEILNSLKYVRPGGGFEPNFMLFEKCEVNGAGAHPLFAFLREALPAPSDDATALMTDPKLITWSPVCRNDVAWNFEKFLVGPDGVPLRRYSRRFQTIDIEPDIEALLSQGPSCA

Regarding `CC(C)OC(=O)[C@H](C)N[P@](=O)(OC[C@H]1O[C@@H](n2ccc(=O)[nH]c2=O)[C@](C)(F)[C@@H]1O)Oc1ccccc1`, the Potency result in assay [1] was “inactive”. Besides, the Z-AUC in assay [2] was -0.0429 (inactive); in assay [2] (setting [5]) it was 0.659; in assay [2] (measured here: PEO4 Z-AUC), 0.765.

With `C=CC(=O)Nc1cc(N2CCN(CC)CC2)ccc1Nc1cc(N(C)C(=O)Nc2c(Cl)c(OC)cc(OC)c2Cl)ncn1`, in assay [1], the Potency entry is “inactive”. Moreover, the Z-AUC was 1.02 (inactive) in assay [2], 0.686 in assay [2] (setting [5]) and 0.736 in assay [2] (measured here: PEO4 Z-AUC).

As for `CN(C)C(N)=NC(=N)N`, the Potency entry in assay [1] is “inactive”. In addition, in assay [2], the call was inactive.

Take `CN(C)Cc1ccc(S(=O)(=O)n2ccc(/C=C/C(=O)NO)c2)cc1`: in assay [1], the Potency entry was “inactive”. The Z-AUC in assay [2] was 0.736 (inactive); in assay [2] (setting [5]), 1.02; in assay [2] (measured here: PEO4 Z-AUC) it was 1.35. Besides, in assay [3] (HiBiT), the Potency was 7.01 µM (active). The activity change, negative = inhibition in assay [3] (Viability) was -5.13% (inactive).

Turning to `Cc1cc2cc(Oc3ccnc(Nc4cccc(CS(=O)(=O)NCCN(C)C)c4)n3)ccc2[nH]1`, the Potency result in assay [1] is “inactive”. For the same compound, the Z-AUC in assay [2] is 0.517 (inactive); in assay [2] (setting [5]) it was 0.192; in assay [2] (measured here: PEO4 Z-AUC), 0.0861. Further, the Potency in assay [3] (HiBiT) was 22.2 µM (active). Also, the activity change, negative = inhibition in assay [3] (Viability) was -27.6% (inactive).

For `Cc1cc(O)c(-c2ccc([C@@H](C)CN)cc2)c2c1[nH]c(=O)c1sccc12`, the Potency result in assay [1] is “inactive”. In addition, the Z-AUC in assay [2] is -2.55 (inactive); in assay [2] (setting [5]) it was -2.78; in assay [2] (measured here: PEO4 Z-AUC), -2.98. For the same compound, in assay [3] (HiBiT), the Potency was 0.0394 µM (active). In assay [3] (Viability), the activity change, negative = inhibition was -14.1% (inactive).

Consider `C[C@@H]1C[C@H](N)C[C@H](c2ccncc2NC(=O)c2ccc(F)c(-c3c(F)cccc3F)n2)C1`, for which the Potency result in assay [1] is “inactive”. The Z-AUC in assay [2] was -0.973 (inactive); in assay [2] (setting [5]) it was -0.644; in assay [2] (measured here: PEO4 Z-AUC), -0.817. Also, the activity change, negative = inhibition was -24.5% (inactive) in assay [3] (HiBiT) and -19.6% (inactive) in assay [3] (Viability).

Take `CC(=O)/C=C1/C(=O)N(C)c2ccccc21`: the Potency in assay [3] (HiBiT) is 19.8 µM (active). The activity change, negative = inhibition in assay [3] (Viability) was -2.06% (inactive).

On to `CC#CC(=O)N1CC[C@@H](n2c(=O)n(-c3ccc(Oc4ccccc4)cc3)c3c(N)ncnc32)C1`, for which the Potency result in assay [1] is “inactive”. In addition, the Z-AUC is 1.04 (inactive) in assay [2], 0.828 in assay [2] (setting [5]) and 1.1 in assay [2] (measured here: PEO4 Z-AUC). Moreover, the activity change, negative = inhibition is -23.5% (inactive) in assay [3] (HiBiT) and -0.0272% (inactive) in assay [3] (Viability).

`C[C@@H](Oc1cc(C(=O)Nc2ccc(C(=O)N3CCN(C)CC3)cc2)nnc1N)c1c(Cl)ccc(F)c1Cl`: the Potency result in assay [1] is “inactive”. Also, the results for the Z-AUC in assay [2], in assay [2] (setting [5]) and in assay [2] (measured here: PEO4 Z-AUC) were -0.576 (inactive), -1.08 and -1.2, respectively. In assay [3] (HiBiT), the activity change, negative = inhibition was -32.5% (inactive).

As for `Nc1ncc(C(=O)NC2CN(C(=O)C3CC3)C2)c2ccc(-c3cccc(F)c3)nc12`, the Z-AUC is 1.21 (inactive) in assay [2], 0.799 in assay [2] (setting [5]) and 0.359 in assay [2] (measured here: PEO4 Z-AUC).

As for `Cc1cc(Oc2ccc3nc(COc4ccc(CC5SC(=O)NC5=O)cc4)n(C)c3c2)cc(C)c1N` (stereo not given), the Potency entry in assay [1] is “inactive”. The Z-AUC in assay [2] is -0.262 (inactive); in assay [2] (setting [5]), 0.128; in assay [2] (measured here: PEO4 Z-AUC) it was -0.444.

On to `CO[C@H]1/C=C/O[C@@]2(C)Oc3c(C)c(O)c4c(O)c(c5c(c4c3C2=O)=NC2(CCN(CC(C)C)CC2)N=5)NC(=O)/C(C)=C/C=C/[C@H](C)[C@H](O)[C@@H](C)[C@@H](O)[C@@H](C)[C@H](OC(C)=O)[C@@H]1C`, for which, in assay [1], the Potency entry was “inactive”. Also, the values for the Z-AUC in assay [2], in assay [2] (setting [5]) and in assay [2] (measured here: PEO4 Z-AUC) were 1.28 (inactive), 0.697 and 0.909, respectively.

Regarding `O=C(CCc1ccc(O)cc1)c1c(O)cc(O)cc1O[C@@H]1O[C@H](CO)[C@@H](O)[C@H](O)[C@H]1O`, the figures for the activity change, negative = inhibition in assay [4] (at 57.5 µM (top of the series)), in assay [3] (HiBiT) and in assay [3] (Viability) were 9.34% (inactive), 6.74% (inactive) and 1.25% (inactive), respectively. Besides, the max response in assay [4] (measured here: cell count channel max response) is 19.8%; in assay [4] (measured here: lipid channel max response) it was 29.9%. Also, in assay [1], the Potency entry was “inactive”. In addition, the Z-AUC in assay [2] is 0.341 (inactive); in assay [2] (setting [5]), 0.557; in assay [2] (measured here: PEO4 Z-AUC) it was 0.754.

Turning to `C/C=C(/C)C(=O)O[C@H]1C(C)=CC23C(=O)C(C=C(CO)[C@@H](O)[C@]12O)[C@H]1[C@@H](C[C@H]3C)C1(C)C` (stereo not given in full), the Potency entry in assay [1] was “inactive”. The Z-AUC in assay [2] was -0.0624 (inactive); in assay [2] (setting [5]) it was -0.301; in assay [2] (measured here: PEO4 Z-AUC) it was -0.581.

For `CO[C@@H]1[C@@H](O)[C@H](O)[C@@H](n2c3c(Cl)cccc3c3c4c(c5c6cccc(Cl)c6[nH]c5c32)C(=O)NC4=O)O[C@H]1CO`, the Potency entry in assay [1] is “inactive”. The Z-AUC is -0.593 (inactive) in assay [2], -0.854 in assay [2] (setting [5]) and -0.743 in assay [2] (measured here: PEO4 Z-AUC). Also, the Potency in assay [3] (HiBiT) is 4.97 µM (active). Besides, the activity change, negative = inhibition in assay [3] (Viability) is -21.4% (inactive).

Consider `COc1cc(-c2cn(C)c(=O)c3cnccc23)cc(OC)c1CN(C)C`, for which the Z-AUC in assay [2] is 1.5 (inactive); in assay [2] (setting [5]), 0.545; in assay [2] (measured here: PEO4 Z-AUC), 0.614.
